Experimental data published in PubChem BioAssay (NCI).
About 83,000 compounds went through this panel and 20% of them were active in at least one assay; those are over-represented in the sample as a whole.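 Values shown are percent growth following 48 h exposure of cells in 96-well plates to a single concentration of compound; below 10 was considered active.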 Unmarked numbers belong to inactive results. The source made the active and inactive calls.

Legend:
Assay in all cases: NCI-60 one-dose screen, 48 h (100 = growth as untreated, 0 = no growth, -100 = all killed)
[1] = system: SK-MEL-2 melanoma; conditions: 10 µM
[2] = system: EKVX NSCLC; conditions: 10 µM unless noted
[3] = system: SN12C renal; conditions: 10 µM unless noted
[4] = system: UO-31 renal; conditions: 10 µM unless noted
[5] = system: TK-10 renal; conditions: 10 µM unless noted
[6] = system: ACHN renal; conditions: 10 µM unless noted
[7] = system: CAKI-1 renal; conditions: 10 µM unless noted
[8] = system: A498 renal; conditions: 10 µM unless noted
[9] = system: CCRF-CEM leukemia; conditions: 10 µM unless noted
[10] = system: MOLT-4 leukemia; conditions: 10 µM unless noted

CCc1nc2ccc(Cc3ccc(C(=O)NO)cc3)cc2c(=O)n1CCc1ccccc1
growth [1]: -33.4% (active)
growth [2]: -23.3% (active)
growth [3]: -20.5% (active)
growth [4]: -63.4% (active)
growth [5]: -29.7% (active)
growth [6]: -35.3% (active)
growth [7]: -37% (active)
growth [8]: -75.9% (active)
growth [9]: 2.95% (active)
growth [10]: -18.7% (active)

COc1cnc2c(c1)C(=O)c1c-2n(CCCn2ccnc2)c(=O)c2cc(Cl)ccc12
growth [1]: 50%
growth [2]: 40.2%
growth [3]: 10%
growth [4]: -0.232% (active)
growth [5]: 45.9%
growth [6]: -3.65% (active)
growth [7]: 11.9%
growth [8]: -41.2% (active)
growth [9]: -11.9% (active)
growth [10]: -23.6% (active)

CC(=O)Oc1ccccc1C(=O)N=C1[Se]CCN1C(=O)c1ccccc1OC(C)=O
growth [1]: -18.4% (active)
growth [2]: -39% (active)
growth [3]: -30% (active)
growth [4]: -91% (active)
growth [5]: -72.3% (active)
growth [6]: -91.5% (active)
growth [7]: -97.7% (active)
growth [8]: -94% (active)
growth [10]: 6.05% (active)

COC(=O)[C@]12CC[C@@H](C)[C@H](C)[C@@H]1C1=CC[C@@H]3[C@@]4(C)C(C=O)=C[C@@](C)(COS(C)(=O)=O)C4=CC[C@@]3(C)[C@]1(C)CC2
growth [1]: -40.3% (active)
growth [2]: -39.2% (active)
growth [3]: -37.8% (active)
growth [4]: -93.8% (active)
growth [5]: -54.7% (active)
growth [6]: -82.8% (active)
growth [7]: -43.9% (active)
growth [9]: -1.17% (active)
growth [10]: 0.901% (active)

O=C(NCCO)Nc1ccc(-c2nc(N3CCOCC3)c3cccn3n2)cc1
growth [1]: -9.19% (active)
growth [2]: 3.13% (active)
growth [3]: 5.36% (active)
growth [4]: -18.2% (active)
growth [5]: -23.5% (active)
growth [6]: 9.2% (active)
growth [7]: 9.37% (active)
growth [8]: -54.8% (active)
growth [9]: 27.4%
growth [10]: 16.2%

CC1(O)CCC(Nc2cc(-c3ccc(C(F)(F)F)cc3)c(C#N)c3nc4ccccc4n23)CC1 (stereo not given)
growth [1]: 73.4%
growth [2]: 54.1%
growth [3]: 63.9%
growth [4]: 47.1%
growth [5]: 71.4%
growth [6]: 59.8%
growth [7]: 54.6%
growth [8]: 46.8%
growth [10]: 27.5%

COc1cnc2c(c1)C(=O)c1c-2n(CCCN2CCC(N)CC2)c(=O)c2cc([N+](=O)[O-])ccc12
growth [1]: 109%
growth [2]: 75.7%
growth [3]: 21.6%
growth [4]: 63.7%
growth [5]: 82.6%
growth [6]: 19.8%
growth [7]: 45.2%
growth [8]: 62.6%
growth [9]: 1.69% (active)
growth [10]: 0.263% (active)

COC(=O)[C@]12CC[C@@H](C)[C@H](C)[C@@H]1C1=CC[C@@H]3[C@@]4(C)C(c5cnco5)=C[C@@](C)(CO)C4=CC[C@@]3(C)[C@]1(C)CC2
growth [1]: 42.3%
growth [2]: 41.2%
growth [3]: 55.9%
growth [4]: 44.1%
growth [5]: 69.6%
growth [6]: 25.4%
growth [7]: 34%
growth [9]: 35.5%
growth [10]: 10.1%

CCN(CC)CCCC(C)Nc1cc(-c2ccc(C(F)(F)F)cc2)c(C#N)c2nc3ccccc3n12 (stereo not given)
growth [1]: 79.3%
growth [2]: 35.6%
growth [3]: -30.3% (active)
growth [4]: -76.5% (active)
growth [5]: 68.2%
growth [6]: -65.2% (active)
growth [7]: 52.2%
growth [8]: 87.5%
growth [9]: -7.3% (active)
growth [10]: -28.2% (active)

C=C1C[C@H](O)[C@H](Br)C(C)(C)[C@@]12CCC(C)=C(Cl)C2
growth [1]: 6.3% (active)
growth [2]: 13.5%
growth [3]: 22.6%
growth [4]: 37.1%
growth [5]: 31%
growth [6]: 24.2%
growth [7]: 16.3%
growth [9]: 21.6%
growth [10]: -8.16% (active)

O=C(NO)c1ccc(Cn2c(=O)n(CCc3ccccc3)c(=O)c3ccccc32)cc1
growth [1]: 45.7%
growth [2]: 38.8%
growth [3]: 38.5%
growth [4]: 17.3%
growth [5]: 43.4%
growth [6]: 25.8%
growth [7]: 27.2%
growth [8]: 12.7%
growth [9]: 4.6% (active)
growth [10]: 3.88% (active)

OCCNC(=S)Nc1ccc(-c2nc(N3C[C@H]4CC[C@@H](C3)O4)c3cccn3n2)cc1
growth [1]: -21.5% (active)
growth [2]: 1.72% (active)
growth [3]: 2.32% (active)
growth [4]: -13.8% (active)
growth [5]: -28.2% (active)
growth [6]: 6.16% (active)
growth [7]: 6.32% (active)
growth [8]: -37.5% (active)
growth [9]: 18.9%
growth [10]: 16.7%

COc1cc(C(=O)NNC(=O)c2ccc(NC(=O)CCl)cc2)cc(OC)c1OC
growth [1]: 80.7%
growth [2]: 92.4%
growth [3]: 65.9%
growth [4]: 80.1%
growth [5]: 107%
growth [6]: 89.8%
growth [7]: 98.2%
growth [8]: 85.9%
growth [9]: 33%
growth [10]: 57.2%

O=C(NO)c1ccc(Cn2c(=O)n(-c3ccccc3F)c(=O)c3ccccc32)cc1
growth [1]: -3.95% (active)
growth [2]: 6.72% (active)
growth [3]: 11.5%
growth [4]: 27.2%
growth [5]: 6.07% (active)
growth [6]: 22%
growth [7]: 25%
growth [8]: -34.7% (active)
growth [9]: 2.07% (active)
growth [10]: -8.31% (active)

C=C1[C@@H](O)C[C@H]2C(C)(C)C[C@H](Cl)C[C@]2(C)[C@H]1C[C@H](O)[C@H]1CC(=O)NC1=O
growth [1]: -70.4% (active)
growth [2]: -25.1% (active)
growth [3]: -28.9% (active)
growth [4]: -26.1% (active)
growth [5]: -18.6% (active)
growth [6]: -26.2% (active)
growth [7]: 1.87% (active)
growth [8]: -76% (active)
growth [9]: 0.532% (active)
growth [10]: -11.2% (active)

COc1c(C(NC(=O)c2ccccc2)c2sccc2C)cc(Cl)c2cccnc12 (stereo not given)
growth [1]: 108%
growth [2]: 100%
growth [3]: 94.1%
growth [4]: 89.9%
growth [5]: 98.4%
growth [6]: 104%
growth [7]: 95.4%
growth [9]: 83.9%
growth [10]: 85.7%

Cc1ccc(-c2nc3ccc(Cl)cn3c2NC2CCCCC2)o1
growth [1]: 88.9%
growth [2]: 80.7%
growth [3]: 87.3%
growth [4]: 58.5%
growth [5]: 87.9%
growth [6]: 83.1%
growth [7]: 60.6%
growth [8]: 53.3%
growth [9]: 79.8%
growth [10]: 43.4%

C=C1C(=O)O[C@H]2[C@H]1CC/C(C=Nc1c(N)cc(C(F)(F)F)cc1C(F)(F)F)=C\CC[C@@]1(C)O[C@@H]21
growth [1]: -39.1% (active)
growth [2]: -36.2% (active)
growth [3]: -43.2% (active)
growth [4]: -89.8% (active)
growth [5]: -41% (active)
growth [6]: -89.4% (active)
growth [7]: -59.3% (active)
growth [8]: 34.8%
growth [9]: 4.15% (active)
growth [10]: -13.5% (active)

CCCCCCCC(=O)SCC/C=C/[C@@H]1CC(=O)NCc2nc(co2)C2=N[C@@](C)(CS2)C(=O)N[C@@H](C(C)C)C(=O)O1
growth [1]: -3.78% (active)
growth [2]: 16.2%
growth [3]: 12.6%
growth [4]: -13.5% (active)
growth [5]: -18.6% (active)
growth [6]: -27.5% (active)
growth [7]: -50.8% (active)
growth [9]: 19.3%
growth [10]: 3.84% (active)

N#Cc1c(C(F)(F)F)cc(Nc2ccc3nc(NCCN4CCCC4)oc3c2)n2c1nc1ccccc12
growth [1]: 83.8%
growth [2]: 73.6%
growth [3]: 55.6%
growth [4]: 66.6%
growth [5]: 79.5%
growth [6]: 83%
growth [7]: 74.1%
growth [8]: 52.8%
growth [9]: 11%
growth [10]: 56.7%

COC(=O)CC[C@@H](C)[C@H]1CC[C@H]2C3CC[C@@H]4C[C@@H]5CC[C@]4(C)[C@@]3(O5)[C@H](Br)[C@@H](Br)[C@]12C (stereo not given in full)
growth [1]: 93%
growth [2]: 84.8%
growth [3]: 98.1%
growth [4]: 93.7%
growth [5]: 97.7%
growth [6]: 96.8%
growth [7]: 80.3%
growth [9]: 95.6%
growth [10]: 76%

COc1cnc2c(c1)C(=O)c1c-2n(CCCNC2=NCCS2)c(=O)c2cc(Cl)ccc12
growth [1]: 90.5%
growth [2]: -35.8% (active)
growth [3]: -49.4% (active)
growth [4]: -80.6% (active)
growth [5]: -17.7% (active)
growth [6]: -91.8% (active)
growth [7]: -91.8% (active)
growth [8]: -13% (active)
growth [9]: -23% (active)
growth [10]: -41.5% (active)

NC1=Nc2ccccc2N(O)N1
growth [1]: 89.2%
growth [2]: 95.4%
growth [3]: 99.1%
growth [4]: 88.4%
growth [5]: 94.7%
growth [6]: 100%
growth [7]: 91.8%
growth [9]: 105%
growth [10]: 99.4%

CCN(CC)Cc1cc(Nc2cc(C(F)(F)F)c(C#N)c3nc4ccccc4n23)ccc1O
growth [1]: 4.36% (active)
growth [2]: 15.8%
growth [3]: 5.86% (active)
growth [4]: -17.4% (active)
growth [5]: 10.6%
growth [6]: 4.68% (active)
growth [7]: 6.96% (active)
growth [8]: -14.2% (active)
growth [9]: 5.56% (active)
growth [10]: 4.11% (active)

O=C1/C(=C\c2cccc(OCCCCCOc3ccc(Cl)cc3)c2)N=C2SCCCN12
growth [1]: 41.2%
growth [2]: 37.2%
growth [3]: 77.6%
growth [4]: 39.4%
growth [5]: 56.7%
growth [6]: 49.3%
growth [7]: 52.7%
growth [8]: 39.6%
growth [10]: 36.7%

COc1cnc2c(c1)C(=O)c1c-2n(CCCN2CCC(O)CC2)c(=O)c2cc(Cl)ccc12
growth [1]: 107%
growth [2]: 67.7%
growth [3]: 30.5%
growth [4]: 15%
growth [5]: 82.8%
growth [6]: 8.76% (active)
growth [7]: 20.1%
growth [8]: -3% (active)
growth [9]: 0.479% (active)
growth [10]: -7.04% (active)
